Source: the supplement of paper PMC9262897, “Low-cost anti-mycobacterial drug discovery using engineered E. coli” (Nature Communications, 2022)
Structures can show the parent of a compound that is named as a salt. ± gives the standard deviation of the averaged measurements.

Legend:
Assay in all cases: growth (OD600 after 10 h); higher = more growth (less inhibition)
[1] = test system: E. coli TESEC Alr+ wild-type control; settings: compound 0.1 mM; raw OD600 reference: median of DMSO wells 0.241, cell-free background 0.041
Experimental: (§1)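 TESEC Mtb Alr E. coli, or the Alr+ wild-type control, in 384-well plates with Prestwick library compounds at 0.1 mM and 1% DMSO, across arabinose induction levels of 1E3 to 1E7 nM. Growth is read as OD600 after 10 h at 37 °C in triplicate biological replicates.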

E. coli TESEC Mtb Alr [2] = settings: compound 0.1 mM
Experimental: as §1

E. coli TESEC Mtb Asd = settings: compound 0.1 mM
Experimental: (§2)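 TESEC E. coli strains in which the native enzyme is deleted and replaced by arabinose-inducible Mtb Asd, DapB, CysH or TrpD, each grown in its selective medium. Strains were screened against the Prestwick library at 0.1 mM and 1% DMSO in 384-well format at low and high arabinose induction. Growth is read as OD600 after 10 h in triplicate.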

E. coli TESEC Mtb DapB = settings: compound 0.1 mM
Experimental: as §2

[3] = test system: E. coli TESEC Alr+ wild-type control; settings: compound 0.1 mM; raw OD600 reference: median of DMSO wells 0.49, cell-free background 0.052
Experimental: (§3)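 TESEC Mtb Alr E. coli (ΔaraC ΔtolC ΔentC Δalr ΔdadX, arabinose-inducible Mtb Alr) or the Alr+ wild-type control strain, grown in defined M9-fructose medium without D-alanine in 96-well plates with Prestwick library compounds at 0.1 mM and 1% DMSO. Low Alr induction is 0.1 µM arabinose and high induction is 10 mM arabinose.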

E. coli TESEC Mtb Alr [4] = settings: compound 0.1 mM; remark: listed apart in the source
Experimental: as §3

[5] = arabinose 1000 nM, raw OD600 reference: median of DMSO wells 0.294, cell-free background 0.041
[6] = arabinose 10000 nM, raw OD600 reference: median of DMSO wells 0.264, cell-free background 0.041
[7] = arabinose 100000 nM, raw OD600 reference: median of DMSO wells 0.201, cell-free background 0.041
[8] = arabinose 1000000 nM, raw OD600 reference: median of DMSO wells 0.193, cell-free background 0.041
[9] = arabinose 10000000 nM, raw OD600 reference: median of DMSO wells 0.146, cell-free background 0.041
[10] = arabinose induction (level): High, raw OD600 reference: median of DMSO wells 0.331, cell-free background 0.041
[11] = arabinose induction (level): Low, raw OD600 reference: median of DMSO wells 0.417, cell-free background 0.041
[12] = arabinose induction (level): High, raw OD600 reference: median of DMSO wells […], cell-free background 0.041
[13] = arabinose induction (level): Low, raw OD600 reference: median of DMSO wells 0.227, cell-free background 0.041
[14] = arabinose 100 nM, raw OD600 reference: median of DMSO wells 0.413, cell-free background 0.052
[15] = arabinose 10000000 nM, raw OD600 reference: median of DMSO wells […], cell-free background 0.052

Structure (SMILES) | growth [1] | growth (E. coli TESEC Mtb Alr [2]; [5]) | growth (E. coli TESEC Mtb Alr [2]; [6]) | growth (E. coli TESEC Mtb Alr [2]; [7]) | growth (E. coli TESEC Mtb Alr [2]; [8]) | growth (E. coli TESEC Mtb Alr [2]; [9]) | growth (E. coli TESEC Mtb Asd; [10]) | growth (E. coli TESEC Mtb Asd; [11]) | growth (E. coli TESEC Mtb DapB; [12]) | growth (E. coli TESEC Mtb DapB; [13]) | growth [3] | growth (E. coli TESEC Mtb Alr [4]; [14]) | growth (E. coli TESEC Mtb Alr [4]; [15])
CC(C)n1c(/C=C/C(O)CC(O)CC(=O)O)c(-c2ccc(F)cc2)c2ccccc21 (configuration not stated) [Fluvastatin sodium salt] | 0.165 ± 0.0024 | 0.247 ± 0.017 | 0.192 ± 0.0063 | 0.187 ± 0.015 | 0.0938 ± 0.0088 | 0.157 ± 0.0043 | 0.216 ± 0.066 | 0.32 ± 0.052 | 0.17 ± 0.0096 | 0.199 ± 0.02 | 0.401 ± 0.012 | 0.394 ± 0.03 | 0.235 ± 0.0099
Nc1ccn([C@@H]2O[C@H](CO)[C@@H](O)C2(F)F)c(=O)n1 [Gemcitabine] | 0.1523 ± 0.0014 | 0.208 ± 0.012 | 0.193 ± 0.029 | 0.126 ± 0.012 | 0.116 ± 0.0036 | 0.164 ± 0.003 | 0.137 ± 0.0051 | 0.133 ± 0.0042 | 0.157 ± 0.0053 | 0.177 ± 0.035 | 0.51 ± 0.05 | 0.321 ± 0.018 | 0.217 ± 0.0091
CN1CCCN=C1/C=C/c1cccs1 [Pyrantel tartrate] | 0.235 ± 0.0042 | 0.278 ± 0.0075 | 0.268 ± 0.0081 | 0.191 ± 0.015 | 0.187 ± 0.00096 | 0.148 ± 0.0055 | 0.347 ± 0.032 | 0.416 ± 0.039 | 0.197 ± 0.0092 | 0.249 ± 0.046 | 0.458 ± 0.043 | 0.409 ± 0.0096 | 0.3434 ± 0.0026
CC(N)CCCC(C)(C)O (configuration not stated) [Heptaminol hydrochloride] | 0.252 ± 0.0036 | 0.285 ± 0.011 | 0.26 ± 0.013 | 0.204 ± 0.04 | 0.1796 ± 0.0016 | 0.141 ± 0.0064 | 0.357 ± 0.015 | 0.442 ± 0.022 | 0.188 ± 0.0059 | 0.195 ± 0.02 | 0.501 ± 0.054 | 0.407 ± 0.011 | 0.36 ± 0.0092
C#CCN[C@@H]1CCc2ccccc21 [Rasagiline] | 0.224 ± 0.0077 | 0.281 ± 0.012 | 0.263 ± 0.011 | 0.19 ± 0.011 | 0.194 ± 0.023 | 0.142 ± 0.0024 | 0.245 ± 0.065 | 0.342 ± 0.075 | 0.186 ± 0.0077 | 0.243 ± 0.025 | 0.547 ± 0.014 | 0.421 ± 0.011 | 0.322 ± 0.0094
COC(=O)Nc1nc2cc(C(=O)c3cccs3)ccc2[nH]1 [Nocodazole] | 0.251 ± 0.0038 | 0.292 ± 0.018 | 0.269 ± 0.0045 | 0.211 ± 0.0085 | 0.185 ± 0.0053 | 0.142 ± 0.0038 | 0.345 ± 0.023 | 0.415 ± 0.034 | 0.186 ± 0.0079 | 0.215 ± 0.044 | 0.465 ± 0.044 | 0.419 ± 0.0079 | 0.382 ± 0.044
CCCCCCNC(=O)n1cc(F)c(=O)[nH]c1=O [Carmofur] | 0.1489 ± 0.00094 | 0.215 ± 0.024 | 0.176 ± 0.017 | 0.108 ± 0.0064 | 0.0803 ± 0.0054 | 0.112 ± 0.0029 | 0.235 ± 0.029 | 0.359 ± 0.026 | 0.179 ± 0.01 | 0.201 ± 0.018 | 0.508 ± 0.04 | 0.349 ± 0.056 | 0.134 ± 0.014
OC[C@H]1O[C@@H](Oc2ccc(O)cc2)[C@H](O)[C@@H](O)[C@@H]1O [Arbutin] | 0.245 ± 0.012 | 0.325 ± 0.02 | 0.272 ± 0.011 | 0.193 ± 0.021 | 0.191 ± 0.0053 | 0.144 ± 0.0033 | 0.21 ± 0.011 | 0.362 ± 0.092 | 0.209 ± 0.003 | 0.246 ± 0.051 | 0.499 ± 0.077 | 0.403 ± 0.017 | 0.317 ± 0.013
CC(C)(C)NC(=O)[C@@H]1CN(Cc2cccnc2)CCN1C[C@@H](O)C[C@@H](Cc1ccccc1)C(=O)N[C@H]1c2ccccc2C[C@H]1O [Indinavir sulfate] | 0.2105 ± 0.00051 | 0.293 ± 0.014 | 0.241 ± 0.0041 | 0.221 ± 0.02 | 0.149 ± 0.0054 | 0.139 ± 0.004 | 0.239 ± 0.05 | 0.403 ± 0.025 | 0.216 ± 0.0067 | 0.286 ± 0.022 | 0.558 ± 0.12 | 0.422 ± 0.014 | 0.281 ± 0.01
Clc1ccc(C(Cn2ccnc2)OCc2ccsc2Cl)c(Cl)c1 (configuration not stated) [Tioconazole] | 0.04147 ± 0.00032 | 0.0412 ± 0.0011 | 0.0461 ± 0.00071 | 0.04173 ± 0.00029 | 0.0443 ± 0.00052 | 0.04223 ± 0.00035 | 0.0476 ± 0.0011 | 0.0482 ± 0.0016 | 0.0486 ± 0.00086 | 0.0575 ± 0.017 | 0.0501 ± 0.00075 | 0.0561 ± 0.0097 | 0.051 ± 0.00017
CCOC(=O)O[C@]1(C(=O)OCCl)CC[C@H]2[C@@H]3CCC4=CC(=O)C=C[C@]4(C)[C@H]3[C@@H](O)C[C@@]21C [Loteprednol etabonate] | 0.135 ± 0.003 | 0.167 ± 0.02 | 0.15 ± 0.0072 | 0.196 ± 0.028 | 0.114 ± 0.01 | 0.179 ± 0.0076 | 0.24 ± 0.019 | 0.26 ± 0.14 | 0.174 ± 0.027 | 0.233 ± 0.028 | 0.473 ± 0.12 | 0.371 ± 0.017 | 0.219 ± 0.024
CCCCC(CC)CN1CN(CC(CC)CCCC)CC(C)(N)C1 (configuration not stated) [Hexetidine] | 0.219 ± 0.015 | 0.259 ± 0.0085 | 0.309 ± 0.0098 | 0.228 ± 0.039 | 0.161 ± 0.014 | 0.187 ± 0.0073 | 0.309 ± 0.022 | 0.373 ± 0.059 | 0.218 ± 0.018 | 0.225 ± 0.033 | 0.0454 ± 0.00058 | 0.173 ± 0.21 | 0.0486 ± 0.0013
CC(=O)OCC(=O)[C@@]12OC(C)(C)O[C@@H]1C[C@H]1[C@@H]3C[C@H](F)C4=CC(=O)C=C[C@]4(C)[C@@]3(F)[C@@H](O)C[C@@]12C [Fluocinonide] | 0.229 ± 0.0095 | 0.279 ± 0.012 | 0.275 ± 0.01 | 0.195 ± 0.015 | 0.213 ± 0.041 | 0.163 ± 0.037 | 0.434 ± 0.046 | 0.505 ± 0.0079 | 0.222 ± 0.013 | 0.234 ± 0.033 | 0.499 ± 0.058 | 0.432 ± 0.041 | 0.344 ± 0.033
NS(=O)(=O)c1cc2c(cc1Cl)NC(CC1CCCC1)NS2(=O)=O (configuration not stated) [Cyclopenthiazide] | 0.236 ± 0.0074 | 0.278 ± 0.0078 | 0.2543 ± 0.0017 | 0.273 ± 0.013 | 0.191 ± 0.0034 | 0.143 ± 0.0052 | 0.377 ± 0.063 | 0.314 ± 0.053 | 0.212 ± 0.0077 | 0.214 ± 0.0079 | 0.513 ± 0.035 | 0.375 ± 0.011 | 0.356 ± 0.0061
